# PubChem BioAssay (NCI)
# Compounds without any hit were thinned out: in the full panel of roughly 83,000, 20% have a hit.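 Testing used 96-well plates and a 48-hour single-concentration exposure. Example: -40 means 40% of the starting cells died.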 Values without a mark were called inactive. The source made the active and inactive calls. Rule for the calls: active = growth percent below 10; inactive = the rest.
# Experiments:
# Experiment in all cases: NCI-60 one-dose screen, 48 h (100 = growth as untreated, 0 = no growth, -100 = all killed)
# Details in all cases: 10 µM unless noted
# NCI-H23 lung = system: NCI-H23 lung
# NCI-H226 lung = system: NCI-H226 lung
# NCI-H322M lung = system: NCI-H322M lung
# NCI-H460 lung = system: NCI-H460 lung
# HOP-92 NSCLC = system: HOP-92 NSCLC
# NCI-H522 lung = system: NCI-H522 lung
# A549/ATCC NSCLC = system: A549/ATCC NSCLC
# 786-0 renal = system: 786-0 renal
# COLO 205 colon = system: COLO 205 colon
# DU-145 prostate = system: DU-145 prostate
# MALME-3M melanoma = system: MALME-3M melanoma
# MDA-MB-231 breast = system: MDA-MB-231 breast
# RXF 393 renal = system: RXF 393 renal
# SF-268 CNS = system: SF-268 CNS
# SF-295 CNS = system: SF-295 CNS
# SF-539 CNS = system: SF-539 CNS
# UACC-257 melanoma = system: UACC-257 melanoma
# K-562 leukemia = system: K-562 leukemia
# M14 melanoma = system: M14 melanoma
# HOP-62 NSCLC = system: HOP-62 NSCLC
SMILES,growth (NCI-H23 lung),growth (NCI-H226 lung),growth (NCI-H322M lung),growth (NCI-H460 lung),growth (HOP-92 NSCLC),growth (NCI-H522 lung),growth (A549/ATCC NSCLC),growth (786-0 renal),growth (COLO 205 colon),growth (DU-145 prostate),growth (MALME-3M melanoma),growth (MDA-MB-231 breast),growth (RXF 393 renal),growth (SF-268 CNS),growth (SF-295 CNS),growth (SF-539 CNS),growth (UACC-257 melanoma),growth (K-562 leukemia),growth (M14 melanoma),growth (HOP-62 NSCLC)
C[C@@H]1CC[C@@H]2[C@@H]1[C@H](OC(=O)/C=C/c1ccccc1)[C@]1(C3CCCCC3)C[C@@H](NC(=O)CO)[C@@]2(C)O1,95.8%,102%,92.9%,94.5%,94.4%,71.9%,101%,96.4%,109%,107%,99.2%,102%,53.2%,97.4%,112%,100%,110%,,,
O=S(=O)(NCCNc1cc(-c2c(-c3cccc(O)c3)nc3sccn23)ccn1)c1ccc(Br)cc1,76.2%,62.3%,81.1%,54.1%,74.9%,66.1%,50.1%,52.7%,,57.9%,78.8%,72.8%,60%,41.3%,69%,75.2%,89.1%,34.5%,60.8%,
O=C1c2ccccc2C2(c3ccc(O)cc3)c3ccccc3Oc3cccc1c32 (configuration not stated),33.4%,85.9%,32.5%,11.3%,29.9%,,29%,40.6%,,,66.4%,21.8%,11%,40.3%,21.3%,-1.29% (active),48%,19.8%,0.454% (active),31.5%
CCN(CCO)CC(=O)c1cc(Cl)cc(Cl)c1Cl,96.6%,88.6%,101%,105%,89.4%,67.6%,96.1%,98.1%,,103%,98.2%,103%,93.7%,97.5%,97.8%,104%,102%,99.2%,99.2%,
Cc1[nH]c(-c2nc3ccccc3[nH]2)c(C)c1C(=O)N1CCc2sccc2C1,91.2%,88.3%,98.6%,94.4%,81.6%,77.1%,93%,99.7%,,102%,85.9%,85.9%,101%,97.3%,100%,87.5%,96.9%,82.9%,94.6%,
Cc1c(Cl)cccc1NS(=O)(=O)c1ccccc1,113%,93.1%,110%,112%,89.2%,98.4%,104%,106%,,143%,124%,102%,95.3%,104%,95.2%,102%,95.1%,,105%,
C[C@H]1[C@H](C)CC[C@]2(C(=O)N3CCN(C)CC3)CC[C@]3(C)C(=CC[C@@H]4[C@@]5(C)C/C(=C/c6cccnc6)C(=O)C(C)(C)[C@@H]5CC[C@]43C)[C@H]12,-51.2% (active),-57.2% (active),-52.8% (active),-65.1% (active),-81.7% (active),-79.3% (active),-73.7% (active),-85% (active),,-81.5% (active),-87.3% (active),-80.1% (active),-94.4% (active),-80.3% (active),-84.6% (active),-84.6% (active),-65.3% (active),-46.3% (active),-81.8% (active),
COc1ccc(-c2c(N)n[nH]c2-c2ccccc2O)cc1OC,93.1%,,102%,107%,74%,,95.2%,97.2%,98.1%,116%,62.8%,78.7%,,100%,101%,86.5%,100%,87.2%,,88.9%
Cn1c(NCCc2ccc(O)c(O)c2)nc2c1c(=O)n(Cc1ccc(Cl)cc1)c(=O)n2C,79.1%,,77.2%,96.9%,47.1%,-10.7% (active),104%,92.1%,,87.3%,82.3%,52.3%,73.2%,72.4%,103%,82.7%,117%,77.1%,78.8%,88.5%
Cc1cn(C2CCCCC2)c(=O)[nH]c1=O,115%,,129%,117%,97.4%,97.8%,101%,107%,,163%,120%,103%,113%,108%,111%,109%,102%,,106%,109%
COc1ccc(-c2cc(-c3ccc(Nc4nc(Nc5ccccc5)nc(Nc5ccc(Cl)cc5)n4)cc3)nc(N)c2C#N)cc1,-6.72% (active),,42.2%,24.6%,-67.6% (active),-3.64% (active),38.2%,-81% (active),12.5%,33%,-76.6% (active),-27.4% (active),-12.1% (active),-26.4% (active),34.4%,-54.9% (active),-11.4% (active),4.07% (active),,-31.1% (active)
CCn1nc(C#Cc2c(C)ccc3c(Nc4ccc(Cl)cc4)nccc23)c2c(N)ncnc21,18.4%,,29.2%,10.6%,13.6%,-15.4% (active),16.8%,14.1%,,34.9%,-40.6% (active),8.63% (active),-4.58% (active),17.5%,4.88% (active),-31.6% (active),-9.69% (active),12.8%,5.1% (active),-0.0802% (active)
O=C(O)C1C[C@](O)(c2ccc(F)cc2)[C@@H](c2ccc(F)cc2)O1 (some centres not stated),91.4%,,121%,101%,78.2%,91.5%,112%,95.6%,110%,139%,113%,115%,,117%,94.2%,125%,111%,89.3%,,90.3%
COc1cc(-c2cc(-c3ccc(Nc4nc(Nc5ccccc5)nc(Nc5ccc(Cl)cc5)n4)cc3)nc(N)n2)cc(OC)c1OC,46.9%,,81.9%,65.8%,42.4%,66.3%,79.3%,44%,76.6%,94.7%,59.9%,59%,78.1%,86.6%,70.5%,77.4%,99.4%,23.8%,,47.2%
Cc1nc(Nc2ccc(NC(=S)Nc3ccccc3)cc2)c2ccccc2n1,91.6%,,103%,107%,115%,105%,95.9%,103%,106%,125%,99.5%,97.6%,,111%,99.5%,100%,101%,78.5%,,118%
NC(N)=N/N=C(/c1ccccc1)c1ccccc1F,34.4%,,62%,13.2%,57.8%,4.97% (active),28.4%,-26.2% (active),,15%,35.7%,22.1%,43%,51.8%,11.8%,2.84% (active),68.1%,4% (active),-45.4% (active),17.5%
Cc1ccc(/C(=N\N=C(N)N)c2ccccc2)cc1,16.6%,-4.14% (active),56.6%,2.74% (active),27.3%,-11.8% (active),,-70.3% (active),,10.4%,61.8%,2.26% (active),10.4%,36.1%,1.44% (active),-24.2% (active),59%,0.175% (active),-43.5% (active),
